# Only some compounds are listed: those with a hit (about 11% of all), similar ones and a draw of the others.
# HPGD block: qHTS Assay for Inhibitors of HPGD (15-Hydroxyprostaglandin Dehydrogenase) | 15-hydroxyprostaglandin dehydrogenase [NAD(+)] (Homo sapiens), P15428 | purified HPGD, NADH fluorescence kinetic, PGE2 substrate | Potency, µM, without a hit: top-dose activity change, negative = inhibition, most hits filed as inhibitors | 150,000 tested, 4.3% active | AID 894, 2007; note: potency is the fitted concentration of half-maximal effect
#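 NADH formation kinetics: reaction with 30 uM PGE2 and 1 mM NAD+ (final), 20 nM enzyme, Tris-HCl pH 8 with Tween 20, after 15 min compound preincubation at room temperature. Fluorescence change, last versus first of five reads.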
# PNC inhibitor: High Content Assay for Compounds that inhibit the Assembly of the Perinucleolar Compartment. PC3M PTB-GFP, PNC prevalence imaging, 16 h; stronger effect = lower value. activity change (PNC), negative = inhibition, % at 10 µM. 140,000 tested, 3.1% active;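 active = readout at or below -70, meaning at least 70% loss of cells showing the perinucleolar compartment, a nuclear body marking cancer cells; inconclusive = readout between -30 and a set limit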;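 note: plate controls were DMSO wells for no effect and camptothecin positive control wells for full effect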
#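 PC3M cells stably expressing PTB-GFP, 750–1000 cells/well, treated 16 h at 37 °C with compound (23 nl of library stock), in duplicate. After paraformaldehyde fixation and Hoechst stain, imaged at 20x; PNC prevalence scored by image analysis.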
# ALDH1A1 block: qHTS Assay for Inhibitors of Aldehyde Dehydrogenase 1 (ALDH1A1). Purified ALDH1A1, NADH fluorescence, propionaldehyde substrate. 220,000 tested, 7.3% active. Aldehyde dehydrogenase 1A1 (Homo sapiens), P00352. AID 1030, 2008. Potency, µM (titrated, usually from 75.3 µM), inactives show top-dose activity, negative = inhibition, actives largely listed as inhibitors;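 note: potency is the fitted concentration of half-maximal effect; plate controls were no enzyme wells and a reference inhibitor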
# Target sequence (P00352 whole entry, looked up): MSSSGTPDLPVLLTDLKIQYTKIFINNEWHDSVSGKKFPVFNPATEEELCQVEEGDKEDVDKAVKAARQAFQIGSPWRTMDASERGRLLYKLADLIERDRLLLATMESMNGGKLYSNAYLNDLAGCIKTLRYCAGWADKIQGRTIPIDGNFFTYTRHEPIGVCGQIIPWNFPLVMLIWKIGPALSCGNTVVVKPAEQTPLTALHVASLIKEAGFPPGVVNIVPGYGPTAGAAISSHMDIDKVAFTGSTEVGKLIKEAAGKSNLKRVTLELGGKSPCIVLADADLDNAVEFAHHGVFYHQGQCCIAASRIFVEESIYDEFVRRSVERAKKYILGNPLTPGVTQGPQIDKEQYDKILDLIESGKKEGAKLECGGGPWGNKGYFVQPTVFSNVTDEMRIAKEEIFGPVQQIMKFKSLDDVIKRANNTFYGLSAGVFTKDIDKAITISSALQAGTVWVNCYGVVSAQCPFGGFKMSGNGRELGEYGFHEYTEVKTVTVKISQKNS
# * hit, by the source's call; ? = inconclusive; / = no result given; [ ] = dose if it differs, or a comment. Unless noted, calls come from the whole dose curve; as a rule, active = well fitted inhibition curve with a large enough effect (not every such curve was filed as active); inconclusive = small, poorly fitted or top-dose-only effect, or another doubt; inactive = no such curve, though single readings can be large or run the other way. Unless noted, % is set by controls: 0 for no effect and ±100 for the full control effect.
SMILES,HPGD block,PNC inhibitor,ALDH1A1 block
Cc1c(CCC(=O)O)c(=O)oc2cc3occ(-c4ccc(F)cc4)c3cc12,-17%,?,-3%
CC(C)CCn1nnnc1CN1CCN(C(c2ccccc2)c2ccccc2)CC1,/,/,14µM*
COc1ccc(C(=O)Nc2ccc(S(=O)(=O)Nc3nccc(C)n3)cc2)cc1OC,-26%,6,-8%
O=C(Nc1nc(-c2ccccc2)cs1)c1cccnc1,-7%,11,3%
NC1=NC(=O)C(Cc2ccccc2)S1 (configuration not stated),/,/,-1%
COc1ccc(OCC(O)CNC(=O)Nc2cc(F)ccc2C)cc1 (configuration not stated),/,/,5%
COc1ccc(C(=O)c2cc([N+](=O)[O-])ccc2N2CCN(C)CC2)cc1,/,/,5µM*
CCC(=O)N1c2ccc(C)cc2C2=NNC(=S)NC21O (configuration not stated),-3%,19,12%
O=C(CSc1nnc(-c2cccs2)o1)N1CCc2ccccc21,-14%,?,11%
Cc1ccc(C23CC4CC(CC(C(=O)OCC(=O)NC5CCS(=O)(=O)C5)(C4)C2)C3)cc1 (configuration not stated),-9%,17,3%
COc1cccc(CNC(=O)C23CN(Cc4ccccc4)CC2C(c2ccc([N+](=O)[O-])cc2)=NO3)c1 (configuration not stated),-8%,62,?
C[C@]12CCC(=O)C=C1CCC1C2C(O)C[C@]2(C)C1CC[C@]2(O)C(=O)CO (some centres not stated),-1%,/,10%
CCOC(=O)Cn1c(=O)oc2cc(S(=O)(=O)Nc3cc(OCC)ccc3OCC)ccc21,-11%,-3,0%
Brc1c(CSc2nnc(-c3ccco3)o2)nc2ccccn12,7.9µM*,?,?
Cc1ccc(S(=O)(=O)Nc2c(C)nn(C)c2C)cc1,-3%,?,10%
CN(Cc1ccccc1)S(=O)(=O)c1ccc2c(c1)NC(=O)CC(=O)N2,-13%,-2,?
CCCNC(=O)CSc1nc2ccc(OCC)cc2s1,/,/,3%
CN(C)c1ccc(C(CNS(=O)(=O)c2ccc3ccccc3c2)c2c[nH]c3ccccc23)cc1 (configuration not stated),-4%,?,-9%
CC(=O)C1=C(O)C(=O)N(CCO)C1c1ccccc1 (configuration not stated),/,/,1%
Cc1nc2ccccc2nc(C)c1=NO,-24%,-2,22µM*
CC(O)CSc1nc2c(c(=O)[nH]c(=O)n2C)n1CC(O)COc1ccccc1 (configuration not stated),/,/,24µM*
CC(C)N(Cc1nccn1C)C(=O)CC1C(=O)NCCN1Cc1ccccc1C(F)(F)F (configuration not stated),/,/,40µM*
COc1ccc(C(=S)N2CCN(c3cccc(Cl)c3)CC2)c(OC)c1,/,/,20µM*
COc1ccc(C2(c3ccc(O)cc3O)CC(c3ccccc3Cl)NC(=S)N2)cc1 (configuration not stated),/,/,-3%
CC(C)(CO)[C@H](O)C(=O)NCCCO,-8%,/,14%[20.9 µM]
SMILES,HPGD block,PNC inhibitor,ALDH1A1 block
COc1ccc(C(=O)NC(=S)Nc2ccc(S(N)(=O)=O)cc2)cc1,/,/,29%
CC(=O)N1CCN(C(=S)c2ccc(Cl)cc2)CC1,25µM*,96,18µM*
O=Cc1cn(CC(=O)N2CCCc3ccccc32)c2ccccc12,-9%,-100*,?
CCOC(=O)C[N+]1(C)CCN(C(C)=O)CC1,/,/,6%
CC1=CC(=O)c2c(O)ccc(O)c2C1=O,/,/,32µM*
Cc1ccccc1NC(=O)Cn1nnc2c(cnn2-c2ccc(F)cc2)c1=O,-13%,-21,3%
O=C1[C@H]2CCC=C[C@H]2[C@H](c2ccccc2Br)N1Cc1ccccc1,-12%,/,?
O=S(=O)(c1ccccc1)c1cnc(-c2ccccc2)nc1N1CCCCC1,/,/,13µM*
CCc1c(C)nc(N)n2c(SCC(=O)Nc3ccccc3)nnc12,-1%,-26,8%
CC(=O)NC1CCCN(O)C(=O)/C=C(\C)CCOC(=O)C(NC(C)=O)CCCN(O)C(=O)/C=C(\C)CCOC(=O)C(NC(C)=O)CCCN(O)C(=O)/C=C(\C)CCOC1=O (configuration not stated),/,/,-6%
CCN1C(=O)c2cccc3c(S(=O)(=O)Nc4ccc(OC)cc4OC)ccc1c23,-7%,-21,11µM*
CCCn1c(C)nc2c(NC(C)CCCN(CC)CC)nc(C)nc21 (configuration not stated),-12%,/,3%
N#Cc1nc(Cc2ccccc2)oc1NCCN1CCOCC1,0%,-2,10%
COC(=O)Cc1c(C)c2c(O)cc(C)cc2oc1=O,-25%,-1,-8%
Cc1ccccc1NC(=O)CC1SC(=O)N(c2ccccc2)C1=O (configuration not stated),?,4,16µM*
COc1ccc(CNC(=O)Cn2cc(C(F)(F)F)ccc2=O)cc1,/,88,?
CC(C)c1cccc(C(C)C)c1NC(=S)Nc1cccc(Cl)c1,/,/,-2%
Cc1cc(C)c2nc3s/c(=C/c4ccc5c(c4)n(C)c(=O)n5C)c(=O)n3c2c1,16µM*,4,18µM*
CCN1C(=O)[C@@H]2[C@H]3C(=CC[C@H]2C1=O)C(=O)[C@H]1OC1[C@H]3O (some centres not stated),/,/,-4%[13.5 µM]
CC(c1nnnn1C1CCCCC1)N(Cc1ccccc1)Cc1cccnc1 (configuration not stated),-8%,-100*,-8%
NS(=O)(=O)c1ccc(CCNC(=O)CSc2nnc3ccccn23)cc1,/,/,-11%
CC(CCC#N)[N+](=O)[O-] (configuration not stated),-2%,/,2%
CCN(CC)CC(=O)NCc1cc(-c2ccc(OC)cc2)no1,1.3µM*,4,-12%
COC(=O)c1cc(=O)n(Cc2ccco2)c(=Nc2ccc(F)c(Cl)c2)s1,-10%,16,3.5µM*
O=C1NNC(=O)C2C3C=CC(C4CC34)C12 (configuration not stated),-4%,-4,25µM*
SMILES,HPGD block,PNC inhibitor,ALDH1A1 block
O=C(O)CNC(=O)c1ccc(OC(F)F)cc1,-4%,?,6%
COc1ccc(/C=N/NC(=O)c2ccc(N(C)S(=O)(=O)c3ccccc3)cc2)cc1OC,?,7,?
Cc1c(C2C(C#N)=C(N)N(c3cccc([N+](=O)[O-])c3)C3=C2C(=O)CCC3)cnn1C (configuration not stated),/,/,-1%
COc1ccc(N=C2C(=O)N3c4c(cccc42)C(C)=CC3(C)C)cc1,-19%,2,2µM*
Cc1ccc(NC(=S)NCCN2CCOCC2)cc1F,/,/,-1%
CN(C)C(=O)c1ccc(-c2nc(N(C)Cc3ccco3)c3ccccc3n2)cc1,13µM*,/,?
O=C1CC(N2CCN(c3ccc(S(=O)(=O)N4CCCC4)cc3)CC2)C(=O)N1c1ccc(F)cc1 (configuration not stated),-11%,-30,?

# From PubChem BioAssay
